# Data as given in PubChem BioAssay.
# Several values for one entry are separate records, joined by “and”; a condition that tells them apart may be missing. Identical values can stand only once. Results filed as inconclusive are left out. Activity calls are given as the source filed them.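 How the source made its calls, unless noted: active means compound that reduces growth-factor-driven endothelial tube area in a mixed cell culture, no cutoff stated; inactive means the rest.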
# Assays:
# [1] = Wnt pathway potentiators raising nuclear beta-catenin – imaging, WNT3A-conditioned medium, mouse C2C12, NPC library, primary screen (AID 1117326; in the data active means nuclear beta-catenin stimulation mostly above about 4.2%, no sharp cut-off; inactive means mostly below about 10%); conditions: stronger effect = higher value
# [2] = stimulators of insulin release from INS-1E, primary screen, cell-based, 5 mM glucose, NPC library (AID 1117329;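 active means compound raises insulin release from rat beta cells at 5 mM glucose, no numeric limit stated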); conditions: rat INS-1E insulin secretion, at 10 µM, stronger effect = higher value
# [3] = growth inhibition of GSK3B-pretreated HCT116 cells – cell-based, CellTiter-Glo, 0.2 to 20 µM (AID 1117336;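 active means compounds lowering colon cancer cell viability after pretreatment blocking the GSK3B kinase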); conditions: HCT116 viability after GSK3B inhibitor, at 20 µM, stronger effect = higher value
# [4] = inhibition of endothelial tube formation, primary screen, imaging, VEGF stimulated, CD31 staining, tube area, NPC library (AID 1117340); conditions: VEGF-stimulated ADSC/ECFC co-culture, at 10 µM, stronger effect = higher value
# [5] = GLP1 release stimulators, primary, NCI-H716, NPC library (AID 1117341;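 active means compound raises GLP1 secretion from the human gut endocrine cells, with no numeric limit stated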); conditions: NCI-H716 cells, at 10 µM, stronger effect = higher value
# [6] = HCT116 colon cancer cell growth inhibition, primary screen, CellTiter-Glo luminescence, NPC library (AID 1117342;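 active means compounds that lower survival of HCT116 colon cancer cells in the luminescence readout, no numeric limit stated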); conditions: at 20 µM (top of the series)
# [7] = reduced SW480 viability measured with CellTiter-Glo, NPC library, primary (AID 1117343;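 active means compounds that lower viability of the colon cancer cells in the luminescence readout, with no numeric limit stated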); conditions: CellTiter-Glo luminescence; at 20 µM (top of the series) unless noted
# [8] = NPC library primary testing for decreased DLD-1 cell viability via CellTiter-Glo (AID 1117346;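 active means compounds that lower survival of DLD-1 colon cancer cells in the luminescence readout, no cutoff given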); conditions: DLD-1 viability, CellTiter-Glo luminescence; at 20 µM (top of the series)
# [9] = EMT-state selective cytotoxicity in co-culture – imaging, PC-3E GFP, TEM4-18 mCherry, primary screen (AID 1345086;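 active means compounds killing one labelled cell type while sparing the other, by normalised counts and ratio limits, not self-fluorescent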;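 on all read-outs here: cells exposed to compound for 72 h before imaging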;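 on red/green cell ratio (normalised): normalised mesenchymal count divided by normalised epithelial count so high means epithelial killing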); conditions: PC-3E GFP / TEM4-18 mCherry co-culture, imaging cell counts, at 1 µM; for red/green cell ratio (normalised): actives lie on both sides, counts scaled to control wells, 1 = unselective
# [10] = tested on: Aerobactin synthetase IucA (Klebsiella pneumoniae); assay: inhibition of K. pneumoniae IucA enzyme – biochemical, Tocris library, absorbance (AID 1345561; call rule not given here;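 further: 100% = enzyme without compound and 0% = no enzyme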); conditions: purified IucA enzyme assay, absorbance (OD) read-out; stronger effect = lower value;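 tested at 8 µM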
# [11] = viability loss in pontine glioma line – cell-based, SU-DIPG-XVII, MIPE5.0, CellTiter-Glo, qHTS, dose response (AID 1347060; cut-off not given, nearly all actives have AC50 up to about 26 µM); conditions: CellTiter-Glo ATP luminescence
# [12] = viability loss in pontine glioma line – cell-based, SU-DIPG-XIII, MIPE4.0, CellTiter-Glo, qHTS, dose response (AID 1347061; cut-off not given, nearly all actives have AC50 up to about 37 µM;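 further: cells exposed to compound for 48 hours before readout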); conditions: CellTiter-Glo ATP luminescence
# [13] = viability loss in pontine glioma line – cell-based, JHH-DIPG-1, MIPE4.0, CellTiter-Glo, qHTS, dose response (AID 1347062; cut-off not given, nearly all actives have AC50 up to about 27 µM); conditions: JHH-DIPG-1 viability, CellTiter-Glo ATP luminescence
# [14] = growth inhibition of DIPG cells – cell-based, MIPE5.0 library, qHTS (AID 1347068; cut-off not given, nearly all actives have IC50 up to about 30 µM); conditions: SU-DIPG-XXV viability
# [15] = viability loss with induced miR-34 in A549 – imaging, A549 dox-inducible miR-34, nuclei and caspase counts, primary screen (AID 1347080;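 active means compounds whose cell count with miR-34 switched on is under 0.7 times the count with it off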); conditions: A549 miR-34 inducible, Hoechst nuclei count, 48 h
# [16] = MELAS cybrid and Rieske KO viability enhancers – cell-based, MELAS cybrids, Rieske KO mouse fibroblasts, CellTiter-Glo, primary screen (AID 1508586;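 active means mean z-score across replicates of 1.96 or higher in either the MELAS or the Rieske mutant cell line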;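 further: z relative to plate mean and SD of compound and empty wells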); conditions: low glucose
# [17] = galactose survival enhancers in mitochondrial complex I cybrids – cell-based, galactose medium, ATP luminescence, primary screen (AID 1645843;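 active means z-score of at least 1.8 in each of two replicates, scored against plate mean and spread of sample wells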;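 further: positive z means more ATP and so rescue of galactose-driven cybrid death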); conditions: complex I mutant cybrid cells, 72 h, stronger effect = higher value
# [18] = molecular target: NAD(+) hydrolase SARM1 (Homo sapiens) (UniProt Q6SZW1); assay: blocking NAD cleavage by SARM1 SAM-TIR – cell lysate, NAD-Glo luminescence (AID 1508614;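 active means compound whose remaining NAD level is above about 45 nM, limit read from the data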); conditions: SAM-TIR HEK293T lysate NADase, at 1 µM, stronger effect = higher value
# [19] = P. berghei load reduction in hepatocytes – cell-based, HepG2, luciferase luminescence, HepG2 viability, primary screen (AID 624349; in the data active means parasite load remaining mostly below about 12%, no sharp cut-off; inactive means mostly above about 10%;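 further: 100% = mean of DMSO negative control wells on the same plate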); conditions: P. berghei liver stage in HepG2, luciferase luminescence, concentration not given here; parasite load remaining: stronger effect = lower value; viability: measured here: HepG2 viability without parasites
# [20] = measured here: epithelial PC-3E GFP cell survival
# [21] = measured here: mesenchymal TEM4-18 mCherry cell survival
# [22] = stronger effect = lower value, cell number ratio, induced over uninduced
# [23] = measured here: relative caspase fold change +Dox/-Dox
# [24] = measured here: total cells with miR-34 induction, stronger effect = lower value
# [25] = measured here: total cells without miR-34 induction
# [26] = MELAS cybrid survival, CellTiter-Glo 48 h, stronger effect = higher value
# [27] = Rieske KO mouse fibroblast survival, CellTiter-Glo 72 h
# NAD(+) hydrolase SARM1 (Homo sapiens), sequence (Q6SZW1 whole entry, looked up): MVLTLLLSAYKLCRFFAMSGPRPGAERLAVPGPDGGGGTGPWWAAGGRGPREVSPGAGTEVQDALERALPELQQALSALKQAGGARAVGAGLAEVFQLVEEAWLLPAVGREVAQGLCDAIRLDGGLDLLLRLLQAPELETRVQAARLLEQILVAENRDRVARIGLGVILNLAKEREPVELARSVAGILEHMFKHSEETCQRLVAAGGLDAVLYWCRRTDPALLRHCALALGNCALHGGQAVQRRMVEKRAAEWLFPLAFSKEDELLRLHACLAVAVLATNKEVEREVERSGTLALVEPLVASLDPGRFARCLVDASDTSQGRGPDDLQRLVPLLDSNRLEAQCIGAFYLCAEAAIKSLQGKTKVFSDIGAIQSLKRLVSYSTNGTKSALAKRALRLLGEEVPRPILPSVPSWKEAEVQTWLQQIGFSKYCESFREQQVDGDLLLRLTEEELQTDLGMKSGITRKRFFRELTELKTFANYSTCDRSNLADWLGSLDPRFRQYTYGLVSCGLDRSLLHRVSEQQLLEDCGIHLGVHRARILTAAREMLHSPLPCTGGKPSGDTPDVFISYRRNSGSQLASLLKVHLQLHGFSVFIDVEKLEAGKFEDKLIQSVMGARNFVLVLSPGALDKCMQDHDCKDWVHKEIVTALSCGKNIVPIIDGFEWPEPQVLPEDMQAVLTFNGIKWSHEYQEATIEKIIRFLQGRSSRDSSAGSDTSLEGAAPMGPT
smiles,measurement,setting,value
CNCc1ccccc1,nuclear beta-catenin stimulation,[1]; at 10 µM,-1.9% (inactive)
same,nuclear beta-catenin stimulation,"[1]; stimulation, at 2 µM",0.6%
same,insulin secretion stimulation,[2],-0.1% (inactive)
same,viability decrease,[3],-25.9% (inactive)
same,tube area decrease,[4],-5.5% (inactive)
same,GLP1 secretion stimulation,[5],-3.4% (inactive)
same,inhibition of viability,[6],-14.3% (inactive)
same,viability decrease (inhibition),[7],-24.6% (inactive)
same,viability decrease (inhibition),[8],-15.4% (inactive)
same,red/green cell ratio (normalised),[9],0.9 (inactive)
same,normalised cell number,[9]; [20],1.18
same,normalised cell number,[9]; [21],1.06
CCOCC(O)COc1ccc(NC(=O)CC[S+](C)C)cc1 (stereo unspecified),nuclear beta-catenin stimulation,[1]; at 10 µM,-0.1% (inactive)
same,nuclear beta-catenin stimulation,"[1]; stimulation, at 2 µM",-0.3%
same,insulin secretion stimulation,[2],0.8% (inactive)
same,viability decrease,[3],-7.6% (inactive)
same,tube area decrease,[4],-11.2% (inactive)
same,GLP1 secretion stimulation,[5],-0.3% (inactive)
same,inhibition of viability,[6],0.1% (inactive)
same,viability decrease (inhibition),[7],-6.5% (inactive)
same,viability decrease (inhibition),[8],-3.6% (inactive)
same,remaining activity,[10],96.6% (inactive)
same,outcome,[11],inactive
same,outcome,[12],inactive
same,outcome,[13],inactive
same,outcome,[14],inactive
same,fold change,[15]; [22],0.867 (inactive) and 0.902 (inactive)
same,fold change,[15]; [23],0.938 and 2.11
same,cell count,[15]; [24],8140 and 8470
same,cell count,[15]; [25],9400 and 9390
same,z-score,[16]; [26],-0.246 (inactive)
same,z-score,[16]; [27],0.62
same,z-score,[17],-0.075 (inactive)
Cc1ncc(CSSCc2cnc(C)c(O)c2CO)c(CO)c1O,nuclear beta-catenin stimulation,[1]; at 10 µM,0.2% (inactive)
same,nuclear beta-catenin stimulation,"[1]; stimulation, at 2 µM",-2.2%
same,insulin secretion stimulation,[2],1.7% (inactive)
same,viability decrease,[3],4.2% (inactive)
same,tube area decrease,[4],-25.7% (inactive)
same,GLP1 secretion stimulation,[5],6.7% (inactive)
same,inhibition of viability,[6],14.3% (inactive)
same,viability decrease (inhibition),[7],6.1% (inactive)
same,viability decrease (inhibition),[8],15.6% (inactive)
same,red/green cell ratio (normalised),[9],0.89 (inactive)
same,normalised cell number,[9]; [20],1.03
same,normalised cell number,[9]; [21],0.92
same,fold change,[15]; [22],0.95 (inactive)
same,fold change,[15]; [23],0.868
same,cell count,[15]; [24],8920
same,cell count,[15]; [25],9390
same,remaining NAD,[18],10 nM (inactive)
C[C@@]12C(=O)OC(=O)[C@]1(C)C1CCC2O1,nuclear beta-catenin stimulation,[1]; at 10 µM,-1.7% (active)
same,nuclear beta-catenin stimulation,"[1]; stimulation, at 2 µM",49.7%
same,insulin secretion stimulation,[2],2.3% (inactive)
same,viability decrease,[3],83.1% (active)
same,tube area decrease,[4],111% (active)
same,GLP1 secretion stimulation,[5],20.1% (active)
same,inhibition of viability,[6],73% (active)
same,viability decrease (inhibition),[7],112% (active)
same,viability decrease (inhibition),[8],91% (active)
same,red/green cell ratio (normalised),[9],0.98 (inactive)
same,normalised cell number,[9]; [20],1.02
same,normalised cell number,[9]; [21],1.01
CC(O)Cn1cnc2c1c(=O)n(C)c(=O)n2C (stereo unspecified),parasite load remaining,[19],123% (inactive)
same,viability,[19],89%
same,nuclear beta-catenin stimulation,[1]; at 10 µM,3.9% (inactive)
same,nuclear beta-catenin stimulation,"[1]; stimulation, at 2 µM",0.4%
same,insulin secretion stimulation,[2],-0.4% (inactive)
same,viability decrease,[3],24.9% (inactive)
same,tube area decrease,[4],7.5% (inactive)
same,GLP1 secretion stimulation,[5],1.8% (inactive)
same,inhibition of viability,[6],8.77% (inactive)
same,viability decrease (inhibition),[7],26.1% (inactive)
same,viability decrease (inhibition),[8],6.9% (inactive)
same,red/green cell ratio (normalised),[9],0.96 (inactive)
same,normalised cell number,[9]; [20],1.09
same,normalised cell number,[9]; [21],1.04
same,fold change,[15]; [22],0.894 (inactive)
same,fold change,[15]; [23],1.1
same,cell count,[15]; [24],7540
same,cell count,[15]; [25],8430
same,remaining NAD,[18],10 nM (inactive)
NC(=O)CCCCC1CCSS1 (stereo unspecified),nuclear beta-catenin stimulation,[1]; at 10 µM,-0.8% (inactive)
same,nuclear beta-catenin stimulation,"[1]; stimulation, at 2 µM",2.1%
same,insulin secretion stimulation,[2],-0.6% (inactive)
same,viability decrease,[3],-164% (inactive)
same,tube area decrease,[4],18% (inactive)
same,GLP1 secretion stimulation,[5],-0.8% (inactive)
same,inhibition of viability,[6],-10.3% (inactive)
same,viability decrease (inhibition),[7],-43.7% (inactive)
same,viability decrease (inhibition),[8],-25.4% (inactive)
same,red/green cell ratio (normalised),[9],1.02 (inactive)
same,normalised cell number,[9]; [20],0.81
same,normalised cell number,[9]; [21],0.82
same,fold change,[15]; [22],0.89 (inactive)
same,fold change,[15]; [23],1.01
same,cell count,[15]; [24],8370
same,cell count,[15]; [25],9400
same,remaining NAD,[18],10 nM (inactive)
O=C(OOC(=O)c1ccccc1)c1ccccc1,parasite load remaining,[19],39% (inactive)
same,viability,[19],82.1%
same,nuclear beta-catenin stimulation,[1]; at 10 µM,2.3% (inactive)
same,nuclear beta-catenin stimulation,"[1]; stimulation, at 2 µM",0.3%
same,insulin secretion stimulation,[2],-1.3% (inactive)
same,viability decrease,[3],-5.45% (inactive)
same,tube area decrease,[4],-15.4% (inactive)
same,GLP1 secretion stimulation,[5],-3.2% (inactive)
same,inhibition of viability,[6],1.1% (inactive)
same,viability decrease (inhibition),[7],10% (inactive)
same,viability decrease (inhibition),[8],18.9% (inactive)
same,red/green cell ratio (normalised),[9],1.04 (inactive)
same,normalised cell number,[9]; [20],1.11
same,normalised cell number,[9]; [21],1.15
same,fold change,[15]; [22],0.948 (inactive)
same,fold change,[15]; [23],3.94
same,cell count,[15]; [24],10800
same,cell count,[15]; [25],11400
same,remaining NAD,[18],10 nM (inactive)
CN(C)CCCOc1nn(Cc2ccccc2)c2ccccc12,nuclear beta-catenin stimulation,[1]; at 10 µM,2.1% (inactive)
same,nuclear beta-catenin stimulation,"[1]; stimulation, at 2 µM",0.5%
same,insulin secretion stimulation,[2],86.5% (active)
same,viability decrease,[3],21.7% (inactive)
same,tube area decrease,[4],12.8% (inactive)
same,GLP1 secretion stimulation,[5],6% (inactive)
same,inhibition of viability,[6],46% (inactive)
same,viability decrease (inhibition),[7],82.6% (active)
same,viability decrease (inhibition),[8],84.1% (active)
same,red/green cell ratio (normalised),[9],0.88 (inactive)
same,normalised cell number,[9]; [20],1.01
same,normalised cell number,[9]; [21],0.89
same,z-score,[16]; [26],-0.315 (inactive) and 0.45 (inactive) and -0.608 (inactive)
same,z-score,[16]; [27],-0.145 and 0.0321 and -1.45
same,remaining NAD,[18],10 nM (inactive)
same,z-score,[17],-0.89 (inactive)
CC[C@@H](CO)NCCN[C@@H](CC)CO,parasite load remaining,[19],80.8% (inactive) and 73.3% (inactive)
same,viability,[19],73% and 99%
same,nuclear beta-catenin stimulation,[1]; at 10 µM,0.5% (inactive)
same,nuclear beta-catenin stimulation,"[1]; stimulation, at 2 µM",4.7%
same,insulin secretion stimulation,[2],2.6% (inactive)
same,viability decrease,[3],-8% (inactive)
same,tube area decrease,[4],14.4% (inactive)
same,GLP1 secretion stimulation,[5],-1.2% (inactive)
same,inhibition of viability,[6],-4.17% (inactive)
same,viability decrease (inhibition),[7],11.7% (inactive)
same,viability decrease (inhibition),[8],-13% (inactive)
same,red/green cell ratio (normalised),[9],0.98 (inactive)
same,normalised cell number,[9]; [20],0.99
same,normalised cell number,[9]; [21],0.97
same,fold change,[15]; [22],0.901 (inactive)
same,fold change,[15]; [23],1.1
same,cell count,[15]; [24],11300
same,cell count,[15]; [25],12600
same,remaining NAD,[18],10 nM (inactive)
COc1cc(C(=O)NCCCCCC(=O)O)cc(OC)c1OC,parasite load remaining,[19],48.5% (inactive)
same,viability,[19],104%
same,nuclear beta-catenin stimulation,[1]; at 10 µM,-0.1% (inactive)
same,nuclear beta-catenin stimulation,"[1]; stimulation, at 2 µM",-2.6%
same,insulin secretion stimulation,[2],0.5% (inactive)
same,viability decrease,[3],5.7% (inactive)
same,tube area decrease,[4],12.7% (inactive)
same,GLP1 secretion stimulation,[5],-0.6% (inactive)
same,inhibition of viability,[6],6.2% (inactive)
same,viability decrease (inhibition),[7],-6.6% (inactive)
same,viability decrease (inhibition),[8],-0.7% (inactive)
same,red/green cell ratio (normalised),[9],0.91 (inactive)
same,normalised cell number,[9]; [20],0.95
same,normalised cell number,[9]; [21],0.86
same,fold change,[15]; [22],0.815 (inactive)
same,fold change,[15]; [23],7.04
same,cell count,[15]; [24],11100
same,cell count,[15]; [25],13600
same,remaining NAD,[18],10 nM (inactive)
